Common to all, as to design: scale not given: direction of the effect not stated beside the values
Experiment [1] deals with Protein translocase subunit SecA (Escherichia coli (strain K12)) (UniProt P10408). Description: Assay to Identify E. coli SecA ATPase Inhibitors. To be noted: 30 µM. The experiment is classed as functional.
Experiment [2] addresses T1, Ubiquitin-activating enzyme e1, putative (Leishmania donovani (strain BPK282A1)) (UniProt E9BSI1).
T1 sequence (whole entry): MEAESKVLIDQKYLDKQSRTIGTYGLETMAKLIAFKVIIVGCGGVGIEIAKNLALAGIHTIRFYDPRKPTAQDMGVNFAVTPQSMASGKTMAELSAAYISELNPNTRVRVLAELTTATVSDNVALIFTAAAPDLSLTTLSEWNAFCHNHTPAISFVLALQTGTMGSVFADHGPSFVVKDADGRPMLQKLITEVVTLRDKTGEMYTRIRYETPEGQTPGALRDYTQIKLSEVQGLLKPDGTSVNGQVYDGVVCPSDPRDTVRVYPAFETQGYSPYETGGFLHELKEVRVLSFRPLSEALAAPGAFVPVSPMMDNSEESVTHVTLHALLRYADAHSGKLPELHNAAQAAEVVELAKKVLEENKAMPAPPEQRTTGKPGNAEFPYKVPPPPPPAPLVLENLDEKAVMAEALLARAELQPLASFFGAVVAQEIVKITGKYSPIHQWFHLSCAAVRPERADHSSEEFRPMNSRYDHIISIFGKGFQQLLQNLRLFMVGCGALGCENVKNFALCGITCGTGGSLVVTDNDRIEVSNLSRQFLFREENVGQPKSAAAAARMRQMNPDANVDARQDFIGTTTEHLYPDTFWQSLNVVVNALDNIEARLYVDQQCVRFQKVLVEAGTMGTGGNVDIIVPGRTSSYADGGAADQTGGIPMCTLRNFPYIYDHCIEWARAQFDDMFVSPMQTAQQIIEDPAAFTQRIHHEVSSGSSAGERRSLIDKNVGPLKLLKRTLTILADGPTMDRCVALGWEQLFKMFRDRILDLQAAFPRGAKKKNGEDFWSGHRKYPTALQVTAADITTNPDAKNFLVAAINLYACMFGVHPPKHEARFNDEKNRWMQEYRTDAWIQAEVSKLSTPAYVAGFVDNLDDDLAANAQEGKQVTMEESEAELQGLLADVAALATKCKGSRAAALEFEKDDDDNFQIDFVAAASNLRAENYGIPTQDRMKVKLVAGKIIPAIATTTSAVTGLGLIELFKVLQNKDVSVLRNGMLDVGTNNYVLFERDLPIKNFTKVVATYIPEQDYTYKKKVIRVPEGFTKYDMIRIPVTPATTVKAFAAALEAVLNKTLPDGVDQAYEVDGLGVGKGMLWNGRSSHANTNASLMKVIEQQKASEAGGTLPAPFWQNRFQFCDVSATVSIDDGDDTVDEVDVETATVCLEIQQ
Description: Leishmania donovani Ubiquitin Activating Enzyme (LdE1). The class given is functional. As to conditions: 30 µM.

For experiment [3], the target named is AMP-activated protein kinase, AMPK (Homo sapiens) (UniProt P54646+O43741+P54619+Q9UGJ0+Q9Y478+Q13131+Q9UGI9). Description: AMP-dependent Kinase enzyme assay. An in vitro enzyme assay that detects ADP turnover that is directly proportional to AMPK activity. This uses naive AMPK that is activated during the assay with MK-8722. To be noted: 30 µM. The class given is functional.

Experiment [4] concerns the target Sialic acid-binding Ig-like lectin 9 (Homo sapiens) (UniProt Q9Y336). Description: Hs-Siglec9 ALPHAscreen SOP 20170721. To be noted: 10 µM.
The test system of a further experiment is Trypanosoma cruzi. In words: Trypanosoma cruzi phosphomannomutase and mannose-1-phosphate guanylyltransferase assay. The experiment is classed as functional. As to conditions: 10 µM.
The target in experiment [5] is T2, Arginase-2, mitochondrial (Homo sapiens) (UniProt P78540).
T2 sequence (whole entry): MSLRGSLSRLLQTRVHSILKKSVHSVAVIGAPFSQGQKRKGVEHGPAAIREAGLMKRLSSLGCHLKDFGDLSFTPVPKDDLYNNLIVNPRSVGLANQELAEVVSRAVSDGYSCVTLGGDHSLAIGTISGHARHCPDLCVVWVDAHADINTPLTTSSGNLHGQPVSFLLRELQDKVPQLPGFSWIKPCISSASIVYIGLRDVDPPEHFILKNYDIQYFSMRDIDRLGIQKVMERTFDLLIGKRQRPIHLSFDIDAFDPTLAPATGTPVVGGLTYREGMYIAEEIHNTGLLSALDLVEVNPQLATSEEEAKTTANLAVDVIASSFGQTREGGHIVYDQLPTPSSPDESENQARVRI
In words: in vitro enzyme assay to detect the production of urea directly proportional to the activity of Arginase II. Note: in the data most compounds retested in dose-response had high values. The class given is functional. To be noted: 33.3 µM.

Experiment [6] deals with T3, Proteasome subunit beta (Trypanosoma cruzi) (UniProt O96673).
T3 sequence (whole entry): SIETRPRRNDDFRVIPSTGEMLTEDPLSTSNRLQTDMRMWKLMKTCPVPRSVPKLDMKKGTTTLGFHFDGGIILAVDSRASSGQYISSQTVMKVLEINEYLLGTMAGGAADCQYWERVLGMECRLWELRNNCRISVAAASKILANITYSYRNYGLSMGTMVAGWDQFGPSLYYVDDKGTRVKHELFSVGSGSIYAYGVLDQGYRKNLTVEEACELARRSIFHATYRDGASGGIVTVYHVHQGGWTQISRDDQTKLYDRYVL
In words: Trypanosoma cruzi proteasome chymotrypsin-like activity (TcProtChymo) assay. Note: in the data most compounds retested in dose-response had high values. The class given is functional. As to conditions: 9.37 µM.

The species named for a further experiment is Homo sapiens. Description: To identify inhibition of the IFN signalling (Jak-Stat) pathway via expression of an eGFP reporter gene under the control of an IFN-stimulated response element (ISRE) containing MxA promoter. The class given is functional. To be noted: 30 µM.
The target in experiment [7] is T4, Tyrosyl-tRNA synthetase, putative (Trypanosoma cruzi (strain CL Brener)) (UniProt Q4DSP6).
T4 sequence (whole entry): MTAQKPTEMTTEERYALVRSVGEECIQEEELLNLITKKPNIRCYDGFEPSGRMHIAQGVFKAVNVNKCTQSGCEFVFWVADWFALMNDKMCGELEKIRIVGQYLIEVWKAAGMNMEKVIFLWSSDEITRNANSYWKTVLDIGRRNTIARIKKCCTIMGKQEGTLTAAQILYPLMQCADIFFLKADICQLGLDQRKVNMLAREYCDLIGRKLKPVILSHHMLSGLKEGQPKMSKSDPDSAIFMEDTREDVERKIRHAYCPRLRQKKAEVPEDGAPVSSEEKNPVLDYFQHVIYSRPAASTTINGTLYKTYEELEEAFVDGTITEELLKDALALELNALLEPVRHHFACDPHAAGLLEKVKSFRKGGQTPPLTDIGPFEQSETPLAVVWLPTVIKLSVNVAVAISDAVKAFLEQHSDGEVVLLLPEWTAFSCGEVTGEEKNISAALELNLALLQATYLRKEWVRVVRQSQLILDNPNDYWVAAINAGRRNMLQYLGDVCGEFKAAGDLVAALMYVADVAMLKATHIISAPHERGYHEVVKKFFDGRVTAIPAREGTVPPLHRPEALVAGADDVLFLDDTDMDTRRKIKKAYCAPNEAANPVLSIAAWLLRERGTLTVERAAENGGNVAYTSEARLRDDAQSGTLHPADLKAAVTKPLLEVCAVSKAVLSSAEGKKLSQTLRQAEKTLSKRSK
In words: Trypanosoma cruzi tyrosyl tRNA synthetase (TcYRS) _High Tyrosine SOP. Note: in the data most compounds retested in dose-response had high values. The class given is functional. As to conditions: 30 µM.

Experiment [8] concerns the target T4, Tyrosyl-tRNA synthetase, putative (Trypanosoma cruzi (strain CL Brener)). Description: Trypanosoma cruzi tyrosyl tRNA synthetase (TcYRS) SOP. The experiment is classed as functional. To be noted: 30 µM.
Experiment [9] addresses Chromo domain-containing protein 1 (Saccharomyces cerevisiae (strain ATCC 204508 / S288c) (Baker's yeast)) (UniProt P32657). In words: ScCHD-1 Enzyme Inhibition Assay. Note: in the data most compounds retested in dose-response had high values. To be noted: 30 µM. The experiment is classed as functional.

For some of these results: Potency and affinity values are given separately.

Sequence of Sialic acid-binding Ig-like lectin 9 (Homo sapiens) (Q9Y336 whole entry): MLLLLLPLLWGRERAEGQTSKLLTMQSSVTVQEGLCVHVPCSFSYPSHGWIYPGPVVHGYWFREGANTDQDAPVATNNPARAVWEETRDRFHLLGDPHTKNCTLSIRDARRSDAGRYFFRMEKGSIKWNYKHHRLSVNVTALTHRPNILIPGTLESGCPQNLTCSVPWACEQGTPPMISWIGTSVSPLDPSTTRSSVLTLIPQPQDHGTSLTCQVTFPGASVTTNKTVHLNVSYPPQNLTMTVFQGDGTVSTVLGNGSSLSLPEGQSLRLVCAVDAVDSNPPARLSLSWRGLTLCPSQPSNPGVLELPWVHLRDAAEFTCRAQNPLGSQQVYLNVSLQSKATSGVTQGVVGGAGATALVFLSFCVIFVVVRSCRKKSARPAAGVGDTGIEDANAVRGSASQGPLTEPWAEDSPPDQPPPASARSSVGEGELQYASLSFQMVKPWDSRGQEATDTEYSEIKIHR
Sequence of Chromo domain-containing protein 1 (Saccharomyces cerevisiae (strain ATCC 204508 / S288c) (Baker's yeast)) (P32657 whole entry, the tested form may be a part): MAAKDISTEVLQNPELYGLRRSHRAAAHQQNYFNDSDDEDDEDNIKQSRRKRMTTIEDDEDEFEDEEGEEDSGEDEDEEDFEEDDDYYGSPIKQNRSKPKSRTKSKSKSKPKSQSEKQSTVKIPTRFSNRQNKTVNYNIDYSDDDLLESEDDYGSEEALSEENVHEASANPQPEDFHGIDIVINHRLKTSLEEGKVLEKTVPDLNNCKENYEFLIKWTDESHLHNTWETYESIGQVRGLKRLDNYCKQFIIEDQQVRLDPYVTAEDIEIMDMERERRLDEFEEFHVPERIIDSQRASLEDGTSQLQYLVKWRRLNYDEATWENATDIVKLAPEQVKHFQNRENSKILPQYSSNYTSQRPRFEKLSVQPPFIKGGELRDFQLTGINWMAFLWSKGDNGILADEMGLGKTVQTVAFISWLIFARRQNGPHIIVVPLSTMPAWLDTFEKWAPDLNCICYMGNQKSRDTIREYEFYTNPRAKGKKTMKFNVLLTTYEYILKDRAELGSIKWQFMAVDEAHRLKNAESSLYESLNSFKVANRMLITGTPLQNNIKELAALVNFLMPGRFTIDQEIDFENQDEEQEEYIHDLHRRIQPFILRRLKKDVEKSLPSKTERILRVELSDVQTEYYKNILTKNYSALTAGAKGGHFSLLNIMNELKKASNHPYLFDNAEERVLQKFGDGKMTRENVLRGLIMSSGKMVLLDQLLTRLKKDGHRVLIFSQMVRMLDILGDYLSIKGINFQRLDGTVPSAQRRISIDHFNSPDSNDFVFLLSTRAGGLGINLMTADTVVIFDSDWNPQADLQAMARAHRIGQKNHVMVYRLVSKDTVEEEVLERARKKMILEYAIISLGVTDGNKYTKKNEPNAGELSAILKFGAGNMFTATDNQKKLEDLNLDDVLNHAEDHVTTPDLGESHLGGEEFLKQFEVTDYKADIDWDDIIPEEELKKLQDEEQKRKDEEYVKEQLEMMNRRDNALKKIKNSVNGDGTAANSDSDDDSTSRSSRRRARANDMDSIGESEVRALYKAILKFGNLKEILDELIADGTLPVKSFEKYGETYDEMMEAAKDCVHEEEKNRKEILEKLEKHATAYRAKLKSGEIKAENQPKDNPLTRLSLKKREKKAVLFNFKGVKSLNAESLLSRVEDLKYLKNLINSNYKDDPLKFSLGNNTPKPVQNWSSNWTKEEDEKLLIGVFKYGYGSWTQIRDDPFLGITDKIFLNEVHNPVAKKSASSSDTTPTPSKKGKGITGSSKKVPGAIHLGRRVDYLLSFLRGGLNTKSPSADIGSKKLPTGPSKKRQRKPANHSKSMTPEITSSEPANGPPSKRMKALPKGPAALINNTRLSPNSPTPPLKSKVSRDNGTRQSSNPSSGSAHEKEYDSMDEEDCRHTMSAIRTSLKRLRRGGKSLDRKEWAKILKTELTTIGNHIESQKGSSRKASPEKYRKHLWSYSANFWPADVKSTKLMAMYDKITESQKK
Sequence of Protein translocase subunit SecA (Escherichia coli (strain K12)) (P10408 whole entry): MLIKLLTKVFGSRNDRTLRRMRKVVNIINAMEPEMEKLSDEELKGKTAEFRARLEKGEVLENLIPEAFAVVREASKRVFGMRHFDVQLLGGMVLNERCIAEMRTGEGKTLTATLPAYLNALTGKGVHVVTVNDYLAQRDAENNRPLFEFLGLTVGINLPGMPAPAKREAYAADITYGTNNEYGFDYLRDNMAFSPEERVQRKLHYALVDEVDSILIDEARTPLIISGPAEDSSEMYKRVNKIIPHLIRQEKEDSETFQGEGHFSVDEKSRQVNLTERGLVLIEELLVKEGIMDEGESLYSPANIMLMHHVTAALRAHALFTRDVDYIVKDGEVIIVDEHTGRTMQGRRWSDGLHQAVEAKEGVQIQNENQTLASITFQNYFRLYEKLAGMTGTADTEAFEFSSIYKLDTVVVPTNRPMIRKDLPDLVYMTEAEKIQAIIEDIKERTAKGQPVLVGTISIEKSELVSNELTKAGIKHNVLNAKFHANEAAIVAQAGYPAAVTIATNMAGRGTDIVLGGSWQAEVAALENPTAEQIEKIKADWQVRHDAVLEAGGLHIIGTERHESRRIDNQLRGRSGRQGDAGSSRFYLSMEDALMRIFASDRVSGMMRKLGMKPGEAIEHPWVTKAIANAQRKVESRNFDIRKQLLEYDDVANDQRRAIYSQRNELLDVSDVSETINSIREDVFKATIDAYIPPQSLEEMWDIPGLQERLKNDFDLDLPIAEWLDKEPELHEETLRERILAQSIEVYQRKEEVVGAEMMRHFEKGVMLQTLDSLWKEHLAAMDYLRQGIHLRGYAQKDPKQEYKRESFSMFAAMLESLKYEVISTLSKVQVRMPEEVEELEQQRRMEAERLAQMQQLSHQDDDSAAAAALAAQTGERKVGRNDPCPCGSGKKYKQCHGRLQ

For the molecule `CC(NC(=O)c1ccc2c(c1)OCC(=O)N2)c1ccccc1F` (stereo unspecified), the Percent Effect is -5.46% in [1]; 18.4% in [2]; 22% in experiment [3]; 2% in experiment [4]; 1.03% in the experiment with Trypanosoma cruzi; -0.719% in experiment [5]. Besides, the Percent Effect in experiment [6] was 9.39%; in the experiment filed under Homo sapiens, -9.89%; in experiment [7], 10.3%; in experiment [8] it was 18.5%; in experiment [9], -4.32%.

On to `Cc1ccc(F)c(C(=O)N2CCN(S(C)(=O)=O)[C@@H](C)C2)c1`, for which the Percent Effect in experiment [1] is -1.54%; in experiment [2], 2.74%; in [3], 5.45%; in experiment [4], 3.05%; in the experiment with Trypanosoma cruzi, 6.86%; in [5], -1.82%. Moreover, the Percent Effect was 8.7% in experiment [6]; 8.46% in the experiment filed under Homo sapiens; -2.15% in [7]; 5% in experiment [8]; -2.13% in experiment [9].

Regarding `O=C(Nc1cc(F)ccc1OCC1CCCO1)c1ccc(O)nc1` (stereo unspecified), the Percent Effect is -4.33% in [1]; 7.79% in experiment [2]; 8.03% in experiment [3]; -2.88% in experiment [4]; 8.91% with Trypanosoma cruzi; -14.5% in experiment [5]. For the same molecule, the Percent Effect in experiment [6] is 11.4%; in the experiment listed under Homo sapiens, -5.06%; in experiment [7] it was 3.81%; in experiment [8], 14.1%; in experiment [9] it was -22.2%.

In the case of `Cc1cnn(C2CCCN(C(=O)c3ccn(C)c(=O)c3)C2)c1` (stereo unspecified), the Percent Effect in experiment [1] is -0.722%; in experiment [2], 7.79%; in experiment [3] it was -5.73%; in experiment [4], -4%; with Trypanosoma cruzi it was 1.08%; in [5] it was 5.68%. Further, the Percent Effect is -3.15% in experiment [6]; 20.6% in the experiment listed under Homo sapiens; 3.81% in [7]; 11.8% in experiment [8]; -14.6% in experiment [9].

For the molecule `O=C(c1cccc(F)c1)N1CCOC(c2nc(-c3ncccn3)no2)C1` (stereo unspecified), the Percent Effect was -7.06% in experiment [1]; 5.33% in experiment [2]; 0.687% in experiment [3]; -2.48% in [4]; -4.53% with Trypanosoma cruzi; -0.699% in experiment [5]. Further, the Percent Effect was 3.44% in experiment [6]; 17.9% in the experiment listed under Homo sapiens; 3.19% in experiment [7]; 6.41% in experiment [8]; -2.27% in experiment [9].

With `Cc1nnc(SCC(=O)N2CCC3(CC2)c2ccccc2CC3O)o1` (stereo unspecified), the Percent Effect in experiment [1] is -5.99%; in experiment [2] it was 13%; in experiment [3], -6.65%; in experiment [4], 21.9%; with Trypanosoma cruzi it was 6.79%; in experiment [5], 0%. Also, the Percent Effect in experiment [6] is 7.49%; in the experiment filed under Homo sapiens it was -5.03%; in experiment [7] it was 3.23%; in experiment [8], 16.1%; in experiment [9], -7.51%.

Turning to `c1csc(-c2noc(CCCN3CCCC3Cn3cccn3)n2)c1` (stereo unspecified), the Percent Effect in experiment [1] was -4.94%; in [2], -13.5%; in experiment [3], -5.55%; in experiment [4] it was 4.78%; in the experiment on Trypanosoma cruzi, 0.849%; in experiment [5] it was -6.41%. Besides, the Percent Effect in experiment [6] was -1.98%; in the experiment filed under Homo sapiens, 0.955%; in [7] it was 4.43%; in experiment [8], 1.24%; in [9] it was -1.71%.

For `O=C(NC1=NCCCN1c1ccc(Cl)cc1)c1cccc(Cl)c1`, the Percent Effect was -4.08% in experiment [1]; -5.2% in experiment [2]; 0.353% in experiment [3]; -0.0638% in experiment [4]; -6.39% in the experiment on Trypanosoma cruzi; 1.38% in experiment [5]. The Percent Effect in experiment [6] is 15.1%; in the experiment listed under Homo sapiens, 3.87%; in [7], -5.38%; in experiment [8], -8.64%; in experiment [9], 0.69%.

For `CCOCC1CN(C(=O)C2=CCCC2)Cc2cnn(CC)c21` (stereo unspecified), the Percent Effect in experiment [1] is -2.5%; in experiment [2], 16.2%; in experiment [3], -0.303%; in experiment [4], 0.664%; in the experiment on Trypanosoma cruzi, 3.62%; in experiment [5] it was 3.5%. Besides, the Percent Effect in experiment [6] is 19.9%; in the experiment listed under Homo sapiens it was 9.89%; in experiment [7], 3.24%; in [8], 12.8%; in [9] it was -2.18%.

With `Cc1occc1C(=O)N1CCc2c(COCC3CC3)cncc2C1`, the Percent Effect in experiment [1] is -1.99%; in experiment [2], 18.9%; in [3] it was -0.121%; in experiment [4], -6.57%; in the experiment on Trypanosoma cruzi it was 3.03%; in [5], 7.96%. For the same molecule, the Percent Effect in [6] is 26.8%; in the experiment listed under Homo sapiens it was 13.8%; in [7] it was 10.8%; in [8] it was 20.5%; in [9], -0.136%.

Turning to `Cc1[nH]c(=O)[nH]c(=O)c1CN1CCCC(CCc2c(F)cccc2F)C1` (stereo unspecified), the Percent Effect in experiment [1] was -0.639%; in [2], 8.11%; in [3], -5.43%; in [4], 13.8%; in the experiment with Trypanosoma cruzi it was 1.16%; in experiment [5], 1.91%. Moreover, the Percent Effect was 9.14% in experiment [6]; 5.92% in the experiment listed under Homo sapiens; 3.7% in experiment [7]; -9.76% in experiment [8]; -1.15% in experiment [9].
